Assay outcomes (PubChem)
This is a sample that favours compounds with a hit; in the whole collection about 1.4% have one here.
A3G deaminase: blocks human APOBEC3G single-stranded DNA deamination | 0.28% of 330,000 active | Q9HC16 | inhibition, % at 20 µM | recombinant A3G, ssDNA deamination FAM/TAMRA fluorescence | AID 493012;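 active = inhibition of at least 40% at 20 µM, with no more than 30% in the related APOBEC3A deaminase screen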
Target sequence (Q9HC16 whole entry, looked up): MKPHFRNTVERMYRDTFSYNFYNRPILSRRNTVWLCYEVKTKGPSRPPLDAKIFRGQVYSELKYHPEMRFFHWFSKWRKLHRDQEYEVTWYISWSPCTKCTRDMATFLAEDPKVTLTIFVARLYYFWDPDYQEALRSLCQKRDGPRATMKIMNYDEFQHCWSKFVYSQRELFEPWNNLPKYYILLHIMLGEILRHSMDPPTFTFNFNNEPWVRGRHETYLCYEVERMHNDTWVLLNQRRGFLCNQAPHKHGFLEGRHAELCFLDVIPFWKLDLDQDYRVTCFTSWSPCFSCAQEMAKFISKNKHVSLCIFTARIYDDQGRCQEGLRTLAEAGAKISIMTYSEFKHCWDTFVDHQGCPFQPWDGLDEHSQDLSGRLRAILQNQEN
HDAC3 inhib: blocks human histone deacetylase 3. recombinant HDAC3, fluorogenic peptide/trypsin coupled, fluorescence. 0.15% of 320,000 active. inhibition, % at 8.3 µM; in the data active = inhibition above about 26%, passing the limit was not always enough; inconclusive = no clear call, values can overlap the other calls
LANA-H2A inh: blocks KSHV LANA binding to histone H2A/H2B; cell-free LANA-H2A/H2B peptide, fluorescence polarization; inhibition, % (no concentration beside the values); 0.6% of 320,000 active; AID 2629; in the data active = inhibition mostly above about 10%, no sharp cut-off; inactive = mostly below about 6.7%
A3A deaminase: blocks human APOBEC3A ssDNA deamination | 0.41% of 330,000 active | AID 493011 | inhibition, % at 20 µM | recombinant A3A, FAM/TAMRA ssDNA deamination fluorescence;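 active = at least 40% inhibition at 20 µM here, with at most 30% in a related deaminase screen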
Target sequence (P31941 whole entry, looked up): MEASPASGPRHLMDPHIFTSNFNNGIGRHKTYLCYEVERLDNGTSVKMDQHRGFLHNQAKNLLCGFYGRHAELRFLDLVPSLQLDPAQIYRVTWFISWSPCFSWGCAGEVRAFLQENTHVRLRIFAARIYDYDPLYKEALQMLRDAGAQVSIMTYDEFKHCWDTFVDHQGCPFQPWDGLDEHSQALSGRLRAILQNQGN
Each line names hits and unclear results; the compound was inactive in the other large screens.

COc1ccc(C2=CC3=C(Br)C(=O)C(C)(OC(=O)C4CCCC4)C(=O)C3=CO2)cc1 (stereo not given)	none
N#Cc1ccc(C#Cc2ccc3oc4ccccc4c(=O)c3c2)cc1	LANA-H2A inh 25
CCOc1ccccc1N=NC1C(=O)N(C(N)=S)N=C1C (stereo not given)	none
CCCn1nnnc1SCC(=O)NCc1cccs1	LANA-H2A inh 98.3
Cc1cccc(Nc2nnc(SCC(=O)c3c(N)n(C4CC4)c(=O)[nH]c3=O)s2)c1	none
COc1ccccc1C(C)Nc1nc(-c2cccnc2)nc2ccccc12 (stereo not given)	none
COc1ccc(N(C)S(=O)(=O)c2cccc(C(=O)NCc3ccc(C)cc3)c2)cc1	none
COC(=O)C1=C(C)N(Cc2ccccc2)C(=NCCN2CCOCC2)N[C@H]1CCc1ccccc1	none
O=C(C[n+]1ccc(/C=N/O)cc1)NC1CCCCC1	LANA-H2A inh 17.5
CN(Cc1ccc(F)cc1)C(=O)c1ccc(NC(=O)CC2SC(N3CCCC3)=NC2=O)cc1 (stereo not given)	none
CN(C(=O)CCc1nnc(-c2ccc(-c3ccccc3)cc2)o1)C1CCOCC1	LANA-H2A inh 14.8
C=CC[C@@H](CC(=O)N(CCO)Cc1ccccc1)C(=O)N[C@H](COC(=O)[C@@H](CC=C)CC(=O)OC(C)(C)C)Cc1c[nH]c2ccccc12	HDAC3 inhib 50.2
CCN(C[C@H]1N[C@@](Cc2ccccc2)(C(=O)OC)[C@H]2C(=O)N(Cc3ccccc3)C(=O)[C@@H]12)S(=O)(=O)c1ccc(C(C)(C)C)cc1	LANA-H2A inh 67
COc1cc(/C=C2\SC(=S)N(NC(C)=O)C2=O)ccc1OC(=O)c1ccco1	HDAC3 inhib 27.4
COc1ccc(CC(=O)N(Cc2ccccc2)c2ccccc2)cc1S(=O)(=O)N1CCOCC1	LANA-H2A inh 15.7
O=C(COc1ccc(F)cc1Br)N1CCN(S(=O)(=O)/C=C/c2ccccc2)CC1	LANA-H2A inh 87
COc1cc(C(C)=O)ccc1OCC(=O)OC(C)C(=O)c1ccc(F)cc1 (stereo not given)	none
O=C1Cn2c(nc3ccccc32)N1c1cccc(C(F)(F)F)c1	LANA-H2A inh 15
Clc1ccc(OCCN2CCOCC2)cc1Cl	LANA-H2A inh 17
Cc1ccc(N=C2NC(=O)CS2)cc1	none
CS(=O)(=O)NCCn1ccc2ccccc21	none
CS(=O)(=O)c1cccc(C(=O)Oc2ccccc2)c1	LANA-H2A inh 38
CC(C)(C)C(=O)Nc1ccc(C(=O)N/N=C/c2ccccc2OC(=O)c2ccccc2)cc1	HDAC3 inhib 35
O=C(Oc1ccc2ccc(=O)oc2c1)c1cccs1	HDAC3 inhib 30
COc1cc([N+](=O)[O-])c2ncsc2c1	none
COc1ccc(Cl)cc1NC(=O)C/C(C)=N/NC(=O)C(=O)NCc1ccccc1	LANA-H2A inh 15.3
Cc1ccccc1NC(=S)NCc1ccc2c(c1)cc(C)n2C	none
CC(C)(C)C1CCC(C(=O)OCC(=O)N2CCN(C(=O)c3ccco3)CC2)CC1 (stereo not given)	none
Cc1ccc(S(=O)(=O)Oc2ccccc2/C=N/N=C(N)N)cc1	LANA-H2A inh 38
O=C1OC(COc2ccc(Br)cc2)CN1c1ccccc1 (stereo not given)	none
Cn1nc(C(=O)NNC(=O)c2ccccc2Br)c2ccccc2c1=O	none (no result: HDAC3 inhib, LANA-H2A inh)
CCN(CC)CCCN1C(=O)C(=O)/C(=C(/O)c2ccccc2)C1c1cc(OC)ccc1OC (stereo not given)	LANA-H2A inh 17.4
CC(=O)Nc1ccc2nc(NC(=O)c3ccc([N+](=O)[O-])s3)sc2c1	LANA-H2A inh 30
CC(C)CCN(C)C1CCN(S(=O)(=O)c2cccc(C(F)(F)F)c2)CC1	LANA-H2A inh 24.5
NC(=O)SCC(=O)Nc1cccc(Cl)c1	HDAC3 inhib 39
CCS(=O)(=O)c1ccc2oc(SCC(=O)c3c(N)n(C4CC4)c(=O)[nH]c3=O)nc2c1	LANA-H2A inh 46.5
O=C1c2ccccc2-c2onc3ccc(NCc4ccco4)c1c23	LANA-H2A inh 110.9
O=C(C1COc2ccccc2O1)N1CCCC1 (stereo not given)	none
O=C1CCN(S(=O)(=O)c2cc(C(F)(F)F)ccc2Cl)CC1	none
Cc1nn(Cc2ccc(F)cc2)c(C)c1NC(=O)c1cc(-c2ccco2)on1	LANA-H2A inh 13
CCC1S/C(=N/C(=O)NC2CCCCC2)NC1=O (stereo not given)	none
COc1cc(OC)c(C2CC(=O)N3CN(C)CSC3=C2C#N)cc1OC (stereo not given)	HDAC3 inhib 31
COc1ccccc1C(=O)COC(=O)Cc1ccccc1F	none
Oc1ccc(CCNc2c3ccccc3nc3ccccc23)cc1O	LANA-H2A inh 14
O=C(Cn1nc(Cc2cccnc2)c2ccccc2c1=O)Nc1ccccc1F	LANA-H2A inh 15.7
Cc1nnc(SCC(=O)Nc2ccc3c(c2)OCCO3)n1N	none
CN(C)S(=O)(=O)c1ccc(C(=O)NCc2cccs2)cc1	none
CCOc1ccc(S(=O)(=O)NCCC(=O)N2CC=C(c3ccccc3)CC2)cc1	none
NS(=O)(=O)c1ccc(NC(=O)CN2CCN(S(=O)(=O)c3cccs3)CC2)cc1	none (no result: HDAC3 inhib, LANA-H2A inh)
COCCN=C1N[C@@H](c2ccccc2)C(C(=O)OC)=C(C)N1Cc1ccccc1	none
CCOC(=O)c1ccc(NS(=O)(=O)c2ccc3c(c2)oc(=O)n3C)cc1	LANA-H2A inh 32.3
O=C(CN1CCN(S(=O)(=O)c2ccccc2)CC1)N1CCc2ccccc21	none
CC1(C)C2CCC1(C)C(OCC[N+](C)(C)CC(=O)OC1CCCCC1)C2 (stereo not given)	LANA-H2A inh 27
O=C(NC(Cc1ccccc1)C(=O)N1CCN(c2ccccc2O)CC1)c1ccccc1 (stereo not given)	none (no result: HDAC3 inhib, LANA-H2A inh)
Cc1ccc(NC(=O)COC(=O)c2cc(=O)c3cc(F)ccc3o2)cc1	none (no result: HDAC3 inhib, LANA-H2A inh)
CCn1c(SCC(=O)Nc2nccs2)nnc1-c1ccc(C)cc1	none
CN(c1ccc(O)cc1)c1nc(-c2ccccc2)cs1	LANA-H2A inh active (no result: A3G deaminase, A3A deaminase)
Cc1cc(O)c(C(=O)/C=C/c2cccc([N+](=O)[O-])c2)c(=O)o1	LANA-H2A inh 16
CCOc1ccc(C(=O)Nc2ccc(N3CCN(C(C)=O)CC3)cc2)cc1[N+](=O)[O-]	LANA-H2A inh 18
COc1ccc(-c2cc(C(=O)N3CC4(C)CC3CC(C)(C)C4)no2)cc1OC (stereo not given)	LANA-H2A inh 55
Cc1onc(-c2ccccc2)c1C(=O)N1CCN(c2ccc([N+](=O)[O-])cc2)CC1	LANA-H2A inh 16
